# Assay outcomes from PubChem.
# Rows were chosen to be rich in hits. Some 1.2% of all compounds tested hit in one or more screens of this group.
# S1P2 blocker: antagonists of human S1P2 receptor; O95136; cell-based S1P2 antagonist assay, inhibition at 5 uM; inhibition, % at 5 µM; 0.21% of 97,000 active; in the data active means inhibition above about 45%;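 further: CRE beta-lactamase reporter cells expressing human S1P2 stimulated with S1P; 0% = agonist at EC80 alone and 100% = agonist plus reference antagonist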
# S1P2 ag: agonists of human S1P2 receptor. S1P2-expressing cell line, agonist reporter read-out. activation, % at 4.5 µM. O95136. 0.46% of 97,000 active; in the data active means activation above about 16%;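 further: 0% = vehicle low control and 100% = maximal reference agonist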
# GALR2 antag: antagonists of human galanin receptor 2 (GALR2) | GALR2-expressing cells, antagonist mode | inhibition, % at 4 µM | 0.39% of 140,000 active; in the data active means inhibition above about 27%;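 further: cells stimulated with galanin 1-16 at roughly its EC80; 0% = agonist challenge control and 100% = basal control without agonist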
# Target sequence (O43603 whole entry, looked up): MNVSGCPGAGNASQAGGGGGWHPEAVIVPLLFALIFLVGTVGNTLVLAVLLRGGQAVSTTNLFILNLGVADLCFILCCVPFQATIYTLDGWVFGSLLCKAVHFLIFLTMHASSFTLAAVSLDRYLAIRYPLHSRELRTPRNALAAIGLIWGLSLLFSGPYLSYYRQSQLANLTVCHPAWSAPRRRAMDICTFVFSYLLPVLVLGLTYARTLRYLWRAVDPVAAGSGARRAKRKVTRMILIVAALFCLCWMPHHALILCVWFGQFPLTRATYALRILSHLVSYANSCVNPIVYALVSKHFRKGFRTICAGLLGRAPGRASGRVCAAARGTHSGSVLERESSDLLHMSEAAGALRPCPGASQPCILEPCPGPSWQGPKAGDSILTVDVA
# GALR2 ag: agonists of human galanin receptor 2 (GALR2); GALR2-expressing cells, agonist activation read-out; 0.48% of 140,000 active; activation, % (no concentration beside the values); O43603; in the data active means activation above about 5%, passing the limit was not always enough;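 further: 0% = vehicle buffer wells and 100% = reference agonist at full effect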
# Numbers without * were called inactive; . = no result shown.
SMILES,S1P2 blocker,S1P2 ag,GALR2 antag,GALR2 ag
Cc1cc2cc(C=C(C#N)C#N)c(Cl)nc2cc1C,.,.,2.5,-2.3
CN1CCN(c2nc(-c3ccccc3)c3cc(Cl)ccc3n2)CC1,4.7,25.5*,14.0,17.6*
O=C(CCC(=O)Nc1ccccc1)NNC(=O)C(c1ccccc1)c1ccccc1,.,.,4.8,-0.3
N=c1c(C(=O)NCc2ccccc2)cc2c(=O)n3ccccc3nc2n1Cc1ccco1,-2.4,7.3,-4.6,2.5
COc1cccc(-c2nnc3n2N=C(C(C)(C)C)CS3)c1,98.0*,-8.2,20.0,-1.9
CCN(C(=O)c1ccc(C(C)(C)C)cc1)c1nnc(Cn2nnc3ccccc32)s1,86.6*,-10.4,16.7,-1.9
O=C(/C=C/c1cn(CC(O)CN2CCCCCC2)c2ccccc12)c1cccs1 (stereo not given),.,.,20.2,1.7
O=C(N/N=C/c1c[nH]c2ccccc12)c1[nH]c2ccc(Br)cc2c1-c1ccccc1,.,.,13.3,8.1*
CC(C)Cn1c(N)c(C(=O)CSc2ccc3c(c2)OCCO3)c(=O)n(C)c1=O,54.1*,-3.2,10.9,-2.2
CC(C)CNC1=C(C(=S)Nc2ccccc2)C(=O)CC(C)(C)C1,.,.,-1.2,-0.4
O=C1c2cc([N+](=O)[O-])cc3cc([N+](=O)[O-])cc(c23)C(=O)N1c1ccccn1,.,.,20.4,-1.3
CCCCOC(=O)C(C#N)c1nc2ccccc2nc1N1CCOCC1 (stereo not given),-11.1,-3.2,4.1,-1.6
Cc1ccc(-c2cc(C(F)F)nc(NCc3cccnc3)n2)cc1,-11.9,-7.3,-6.0,5.0*
COc1ccccc1CCn1c(N)c(C#N)c2nc3ccccc3nc21,-31.3,16.1*,-20.2,2.0
Cc1ccc(-c2nnc3c4ccccc4c(C)nn23)cc1S(=O)(=O)N1CCN(C)CC1,2.4,-1.7,10.0,1.1
N#Cc1c(N)n(C2CCCCC2)c2nc3ccccc3nc12,-44.8,22.0*,-9.8,17.2*
O=C(Nc1ccccc1C(=O)OCC(=O)c1c[nH]c2ccccc12)c1ccco1,.,.,12.2,-0.8
Cc1cc(C)n(-c2nc(Nc3ccccc3C(F)(F)F)nc(-n3nc(C)cc3C)n2)n1,58.8*,-6.6,10.1,-1.5
CCOC(=O)C(NC(=O)c1ccc(Cl)cc1Cl)(Nc1ccc(C)cc1)C(F)(F)F (stereo not given),1.2,-5.0,-9.4,-1.4
N=c1c(-c2nc3ccccc3[nH]2)cc(C(=O)c2cccs2)nn1-c1ccccc1,-24.8,21.6*,1.0,-2.8
COc1ccc(CCn2c(N)c(C#N)c3nc4ccccc4nc32)cc1OC,1.0,2.1,-7.2,0.7
N#CC1=C(N)OC2=C(CCc3ccccc32)C1c1ccccc1 (stereo not given),.,.,-0.8,5.0*
CC(C)CNS(=O)(=O)c1cc(C(=O)OCC(=O)c2ccc3c(c2)OCCO3)c(Cl)cc1Cl,.,.,-2.0,-0.4
COc1cc2c(cc1OC)C(CC#N)=NC(C)(C)C2,-45.6,17.8*,-3.0,-1.8
O=C(NNC(=O)c1cccnc1)Nc1cccc(Cl)c1Cl,.,.,10.9,-1.4
SMILES,S1P2 blocker,S1P2 ag,GALR2 antag,GALR2 ag
CCOc1cccc2sc(Nc3nc4ccc(NC(C)=O)cc4s3)nc12,.,.,5.6,8.1*
Nc1nc(SCc2ccc([N+](=O)[O-])cc2)nc2nc3c(cc12)CCCC3,.,.,-3.5,5.1*
CCN(CC)c1ccc2cc(C(=O)Nc3ccccn3)c(=O)oc2c1,.,.,-5.4,19.2*
CCN1CCN(C(=S)NC(C)c2ccccc2)CC1 (stereo not given),.,.,17.8,-0.6
CCCn1c(C)cc(C(=O)COC(=O)c2cc(S(=O)(=O)NCC(C)C)c(Cl)cc2Cl)c1C,-6.1,28.7*,-10.7,-0.8
CCOc1cc2c(C#N)c(N3CCNCC3)nc(N)c2c(N)n1,-57.2,19.8*,3.1,-2.6
COc1ccc(CNC(=O)C(c2ccco2)N(C(=O)c2csnn2)c2cccc(C)c2C)cc1 (stereo not given),3.9,-7.0,4.3,-2.4
N=c1c2c(-c3ccccc3)c(-c3ccccc3)n(Cc3ccco3)c2ncn1Cc1ccco1,.,.,-1.6,5.2*
Fc1ccc(CSc2ncnc3c2oc2ccccc23)cc1,.,.,-7.1,-0.7
O=C(c1ccccn1)c1cc2ccccc2n1S(=O)(=O)c1ccccc1,.,.,8.3,-0.5
CC(C)CC(c1nnnn1CCc1ccccc1)N1CCC(C(N)=O)CC1 (stereo not given),-3.8,-3.2,-8.1,-3.0
Fc1cc(Br)ccc1Nc1nc2ccccc2n2nnnc12,.,.,6.5,6.1*
CCN(CC)c1ccc2cc(NC(=O)CCC(=O)O)c(=O)oc2c1,.,.,50.1*,0.2
CCC(=O)c1ccc(N2CCN(C(=O)COc3ccc(F)cc3)CC2)c(F)c1,9.8,-4.6,3.7,-0.2
Cc1ccc(CSc2nnc(-c3ccco3)n2N)cc1,6.4,25.8*,-5.4,-3.0
Cc1cc(C)n(-c2nc(Nc3ccccc3C)nc(-n3nc(C)cc3C)n2)n1,36.6,-8.9,11.9,1.1
CCCC(=O)N1CCN(c2ccc(NC(=O)c3cc4ccccc4o3)cc2Cl)CC1,76.2*,-5.7,7.6,-3.4
COc1cc(S(=O)(=O)N2CCN=C2c2ccccc2)ccc1F,2.4,26.6*,2.4,-2.2
N#Cc1c(NCCN)nc(-c2ccco2)c2c1CCCC2,-46.6,20.2*,-11.8,6.0
COc1ccc(N(CC(=O)N/N=C/c2ccc(-c3ccc([N+](=O)[O-])cc3)o2)S(=O)(=O)c2ccc(C)cc2)cc1Cl,50.4*,-11.3,7.1,-1.0
O=C1N=C(N2CCc3ccccc3C2)S/C1=C\c1cccc(O)c1,.,.,1.4,0.2
Cc1ccc(/C=C2\CCC3=C2OC(N)=C(C#N)C3c2ccc(C)cc2)cc1 (stereo not given),24.1,16.8*,-6.9,12.2*
N#CC1=C(S)N(c2ccccc2)C(c2ccc(-c3ccccc3Cl)o2)NC1=O (stereo not given),.,.,-9.5,-0.1
Cc1ccc(-c2nc3ccccc3[nH]2)cc1NC(=O)c1sc2cc(Cl)ccc2c1Cl,.,.,-8.3,-1.3
COc1ccc(C2=Nn3c(nnc3-c3ccccc3OC)SC2)cc1OC,-33.1,33.6*,30.1*,3.1
SMILES,S1P2 blocker,S1P2 ag,GALR2 antag,GALR2 ag
CC(C)c1ccc(NC(=O)Cn2cccc2C2=NC(c3ccccc3)CO2)cc1 (stereo not given),.,.,1.6,-2.6
COc1cc2nc(SCc3ccc(C(F)(F)F)cc3)n(Cc3cccs3)c(=N)c2cc1OC,10.3,16.2*,1.8,-1.5
CN(C(=O)CSc1nc(N)c2c3c(sc2n1)CSC(C)(C)C3)c1ccccc1,.,.,8.2,0.1
Cc1cccn2c(=O)c3cc(C#N)c(=NC(=O)c4ccncc4)n(CCCOC(C)C)c3nc12,-12.9,17.5*,-12.6,2.0
Cc1cc(C(=O)CN2C(=O)c3ccccc3C2=O)c(C)n1Cc1cccs1,-2.6,26.9*,-6.5,-0.6
O=C(Cn1c(NCCCO)nc2ccccc21)c1cccs1,-10.9,-7.0,3.9,-2.6
c1ccc(-n2nnnc2Oc2cccc3cccnc23)cc1,16.4,-9.4,-1.4,-3.1
COC(=O)c1c(O)cc(C(C)(C)C)n(-c2ccc(F)cc2)c1=O,.,.,-13.7,-0.7
Cc1nc(SCC(=O)Nc2ccc3c(c2)OCCO3)c2oc3ccccc3c2n1,-29.8,19.5*,-12.1,-0.2
O=C(NCCC(=O)N1CCN(c2ncccn2)CC1)c1ccccc1Cl,-3.6,-2.1,-16.3,-1.6
CCCCCn1c(N)c(C#N)c2nc3ccccc3nc21,-12.0,12.5,-8.5,7.9*
COc1ccc(/C=C/C(=O)c2cc(F)ccc2OC(=O)c2ccccc2)cc1OC,-3.8,-3.3,12.8,5.5*
COc1cc(/C=c2/sc3nc(-c4ccccc4)c(-c4ccccc4)n3c2=O)cc(OC)c1OC,.,.,-1.6,-0.2
